Records with an inconclusive call do not appear. Where a structure was tested more than once in an assay, its records may differ in their call. The source made the active and inactive calls. The call rests on the fitted dose curve; in most records, active means well fitted curve in the direction sought with a large enough effect; inconclusive means small, poorly fitted or top-dose-only effect, or another doubt; inactive means no such curve, though single readings can be large; an effect the other way counts as inactive or inconclusive.
Experiments:
[1] = biological target: M-phase phosphoprotein 8 (Homo sapiens) (UniProt Q99549); assay: qHTS Validation Assay for Inhibitors for MPP8 Chromodomain Interactions with Methylated Histone Tails (AID 488949); further: nearly all actives have a fitted effect of over 55% in size; further: potency means the concentration at half of the fitted maximal effect
How it was run: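 50 nM MPP8 + 50 nM b-H3K9me3 peptide, PBS pH 7.4/0.01% Tween-20, 30 min RT; + cpd 30 min RT; + AlphaScreen donor/Ni-chelate acceptor beads 10 ug/mL final, 30 min dark; luminescence read.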

[2] = biological target: Chromobox protein homolog 1 (Homo sapiens) (UniProt P83916); assay: qHTS Validation Assay for Inhibitors of HP1-beta Chromodomain Interactions with Methylated Histone Tails (AID 488953); further: nearly all actives have a fitted effect of over 50% in size; further: potency means the concentration at half of the fitted maximal effect
How it was run: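 HP1-beta (50 nM) was preincubated 30 min at room temperature with biotinylated H3(1-18)K9me3 peptide (50 nM) in PBS pH 7.4, 0.01% Tween-20, then with compounds 30 min. AlphaScreen signal was read after streptavidin donor/nickel chelate acceptor beads (10 ug/mL final).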

[3] = biological target: Methanococcus maripaludis chaperonin (MmCpn) (UniProt Q6LX38); assay: High-Throughput Screening for Modulators of Cytosolic Chaperonin Activity: MmCpn Primary Screen (AID 488978);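 further: 50 nM MmCpn enzyme hydrolysing 30 µM ATP at 37 °C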
How it was run: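 Steps: chaperonin 50 nM final; add compound, 5 min RT; start with ATP, 30 uM final; hold 10 min at 37C; add ADP Transcreener HTRF reagent, 5 min; read ex 320, em 590 and 665 nm.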

[4] = biological target: D(1A) dopamine receptor (Homo sapiens) (UniProt P21728); assay: HTS Assay for Allosteric Agonists of the Human D1 Dopamine Receptor: Primary Screen for Agonists (AID 488981); further: potency means the concentration at half of the fitted maximal effect
How it was run: (§1)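 Tetracycline-induced HEK293 T-REx cells force-coupled to calcium signalling were incubated overnight at 30 C and dye-loaded at room temperature. Calcium flux over 180 s after compound addition flagged agonists; a further 180 s read after EC20 dopamine flagged potentiators.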

[5] = biological target: D(1A) dopamine receptor (Homo sapiens) (UniProt P21728); assay: HTS Assay for Allosteric Agonists of the Human D1 Dopamine Receptor: Primary Screen for Potentiators (AID 488982)
How it was run: as §1

[6] = biological target: Transient receptor potential cation channel subfamily V member 1 (Homo sapiens) (UniProt Q8NER1); assay: HTS Assay for Compounds that Act as Enhancers of the Vanilloid Receptor 1 (AID 488979)
How it was run: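 TRPV1-expressing cells loaded with Fluo-8 calcium dye; compounds added and calcium influx read kinetically for 3 min (agonist phase), then capsaicin at EC20 added and read 2 min more for enhancement. Fluorescence ex 480/em 520 nm.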

[7] = biological target: Thyrotropin receptor (Homo sapiens) (UniProt P16473); assay: qHTS Assay for Antagonists of the Thyroid Stimulating Hormone Receptor (AID 488980); further: series mostly up to about 58 µM
How it was run: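 Readout is cAMP by HTRF competition between cellular cAMP and cAMP-d2 for a cryptate-labelled antibody. Antagonism was assessed in TSHR-transfected HEK293 cells stimulated with 4 nM TSH (EC80, final) in the presence of RO 20-1724.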

[8] = biological target: D(1A) dopamine receptor (Homo sapiens) (UniProt P21728); assay: HTS Assay for Allosteric Agonists of the Human D1 Dopamine Receptor: Primary Screen for Antagonists (AID 488983);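 further: calcium flux response to an EC80 dopamine challenge measured with no-wash dye; nearly all actives have a fitted effect of over 65% in size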; further: potency means the concentration at half of the fitted maximal effect
How it was run: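 Tetracycline-induced HEK293 T-REx cells expressing force-coupled D1 were plated overnight at 30 C, dye-loaded for calcium, and read kinetically. Compounds were pinned in, then an EC80 dopamine challenge followed after 180 s to reveal antagonism.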

[9] = biological target: Tyrosyl-DNA phosphodiesterase 1 (Homo sapiens) (UniProt Q9NUW8); assay: Confirmation Assay for Inhibitors of Tyrosyl-DNA Phosphodiesterase (TDP1) (AID 489007); conditions: recombinant human TDP1 enzymatic activity, dose-response; further: potency means the concentration at half of the fitted maximal effect; nearly all actives have a fitted effect of over 40% in size
How it was run: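 Recombinant E. coli-expressed Tdp1 (1 nM final) was preincubated with compounds 15 min at room temperature, then reacted 5 min with 15 nM 5'-biotin/3'-phosphotyrosine-FITC DNA substrate; cleavage read as loss of AlphaScreen signal (10 ug/ml beads, 10 min).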

Measured: Potency

Chromobox protein homolog 1 (Homo sapiens), sequence (P83916 whole entry, looked up): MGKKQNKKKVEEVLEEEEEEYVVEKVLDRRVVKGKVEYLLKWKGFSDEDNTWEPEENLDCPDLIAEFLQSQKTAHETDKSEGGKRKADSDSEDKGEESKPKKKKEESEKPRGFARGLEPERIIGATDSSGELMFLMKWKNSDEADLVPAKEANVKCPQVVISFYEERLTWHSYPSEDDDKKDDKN
D(1A) dopamine receptor (Homo sapiens), sequence (P21728 whole entry, looked up): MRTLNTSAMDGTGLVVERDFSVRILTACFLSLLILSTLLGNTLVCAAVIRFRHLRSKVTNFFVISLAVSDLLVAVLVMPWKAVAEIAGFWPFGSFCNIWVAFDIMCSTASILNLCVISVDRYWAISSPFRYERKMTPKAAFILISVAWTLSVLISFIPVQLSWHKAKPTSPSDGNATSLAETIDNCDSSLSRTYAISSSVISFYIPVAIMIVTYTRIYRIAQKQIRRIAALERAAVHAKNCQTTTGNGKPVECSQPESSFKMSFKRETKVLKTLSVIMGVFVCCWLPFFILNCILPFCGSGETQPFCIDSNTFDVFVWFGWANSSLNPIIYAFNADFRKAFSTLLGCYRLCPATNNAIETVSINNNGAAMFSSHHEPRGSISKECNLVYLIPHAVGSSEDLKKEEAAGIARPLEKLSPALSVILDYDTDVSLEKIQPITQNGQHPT
Thyrotropin receptor (Homo sapiens), sequence (P16473 whole entry, looked up): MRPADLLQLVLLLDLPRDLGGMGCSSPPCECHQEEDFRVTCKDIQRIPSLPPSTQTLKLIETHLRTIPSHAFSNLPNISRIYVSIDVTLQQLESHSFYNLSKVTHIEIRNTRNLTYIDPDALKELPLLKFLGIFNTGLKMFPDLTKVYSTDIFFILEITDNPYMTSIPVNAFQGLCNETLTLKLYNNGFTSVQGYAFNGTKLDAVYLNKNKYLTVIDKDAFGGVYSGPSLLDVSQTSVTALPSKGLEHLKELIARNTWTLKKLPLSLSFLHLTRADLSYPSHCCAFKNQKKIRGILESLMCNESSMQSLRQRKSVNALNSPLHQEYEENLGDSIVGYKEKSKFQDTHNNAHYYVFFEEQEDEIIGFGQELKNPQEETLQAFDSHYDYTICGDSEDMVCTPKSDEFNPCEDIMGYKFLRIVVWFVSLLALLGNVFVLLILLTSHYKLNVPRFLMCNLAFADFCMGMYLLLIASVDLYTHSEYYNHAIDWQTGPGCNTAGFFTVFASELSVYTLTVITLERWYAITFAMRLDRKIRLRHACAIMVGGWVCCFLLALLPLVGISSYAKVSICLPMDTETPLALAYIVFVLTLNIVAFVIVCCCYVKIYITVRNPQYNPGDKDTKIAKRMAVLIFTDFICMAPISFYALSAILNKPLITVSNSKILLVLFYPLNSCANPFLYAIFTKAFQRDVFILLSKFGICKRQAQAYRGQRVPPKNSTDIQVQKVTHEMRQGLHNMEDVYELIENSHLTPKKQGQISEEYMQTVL
Transient receptor potential cation channel subfamily V member 1 (Homo sapiens), sequence (Q8NER1 whole entry, looked up): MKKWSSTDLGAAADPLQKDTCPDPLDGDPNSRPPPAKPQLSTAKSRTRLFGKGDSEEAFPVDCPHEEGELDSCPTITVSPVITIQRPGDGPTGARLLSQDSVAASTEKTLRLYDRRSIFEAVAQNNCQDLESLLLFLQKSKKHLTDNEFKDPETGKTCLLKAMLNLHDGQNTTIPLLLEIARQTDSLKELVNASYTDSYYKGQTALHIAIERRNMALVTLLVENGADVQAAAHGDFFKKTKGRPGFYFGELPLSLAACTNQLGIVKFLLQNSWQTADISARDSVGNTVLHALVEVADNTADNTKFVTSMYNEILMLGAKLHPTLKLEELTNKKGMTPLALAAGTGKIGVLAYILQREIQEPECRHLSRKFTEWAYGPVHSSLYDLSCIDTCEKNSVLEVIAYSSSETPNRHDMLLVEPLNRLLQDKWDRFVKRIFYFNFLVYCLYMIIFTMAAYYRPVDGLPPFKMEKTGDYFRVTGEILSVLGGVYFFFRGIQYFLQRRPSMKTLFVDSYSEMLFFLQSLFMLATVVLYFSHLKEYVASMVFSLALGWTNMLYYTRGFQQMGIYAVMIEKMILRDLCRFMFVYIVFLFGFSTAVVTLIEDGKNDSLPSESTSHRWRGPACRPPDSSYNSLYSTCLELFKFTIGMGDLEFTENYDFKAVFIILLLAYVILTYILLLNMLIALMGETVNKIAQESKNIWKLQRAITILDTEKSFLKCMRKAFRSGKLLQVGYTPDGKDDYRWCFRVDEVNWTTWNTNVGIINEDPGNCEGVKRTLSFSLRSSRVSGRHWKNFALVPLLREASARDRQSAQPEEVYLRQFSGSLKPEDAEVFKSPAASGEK
Methanococcus maripaludis chaperonin (MmCpn), sequence (Q6LX38 1-543): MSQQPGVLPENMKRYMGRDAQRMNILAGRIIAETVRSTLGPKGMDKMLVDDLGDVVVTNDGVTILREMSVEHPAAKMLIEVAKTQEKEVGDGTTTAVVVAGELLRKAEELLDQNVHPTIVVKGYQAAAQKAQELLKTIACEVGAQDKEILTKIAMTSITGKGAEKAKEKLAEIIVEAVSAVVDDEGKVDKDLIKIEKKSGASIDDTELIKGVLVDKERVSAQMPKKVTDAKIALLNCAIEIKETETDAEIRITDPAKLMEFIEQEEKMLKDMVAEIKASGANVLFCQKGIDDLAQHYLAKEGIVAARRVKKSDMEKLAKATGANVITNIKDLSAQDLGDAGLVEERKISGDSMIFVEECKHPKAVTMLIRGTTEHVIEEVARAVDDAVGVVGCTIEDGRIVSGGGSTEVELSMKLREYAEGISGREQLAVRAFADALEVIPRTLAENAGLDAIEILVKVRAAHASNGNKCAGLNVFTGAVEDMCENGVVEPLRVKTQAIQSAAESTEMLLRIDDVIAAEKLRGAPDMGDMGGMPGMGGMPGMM
M-phase phosphoprotein 8 (Homo sapiens), sequence (Q99549 whole entry, looked up): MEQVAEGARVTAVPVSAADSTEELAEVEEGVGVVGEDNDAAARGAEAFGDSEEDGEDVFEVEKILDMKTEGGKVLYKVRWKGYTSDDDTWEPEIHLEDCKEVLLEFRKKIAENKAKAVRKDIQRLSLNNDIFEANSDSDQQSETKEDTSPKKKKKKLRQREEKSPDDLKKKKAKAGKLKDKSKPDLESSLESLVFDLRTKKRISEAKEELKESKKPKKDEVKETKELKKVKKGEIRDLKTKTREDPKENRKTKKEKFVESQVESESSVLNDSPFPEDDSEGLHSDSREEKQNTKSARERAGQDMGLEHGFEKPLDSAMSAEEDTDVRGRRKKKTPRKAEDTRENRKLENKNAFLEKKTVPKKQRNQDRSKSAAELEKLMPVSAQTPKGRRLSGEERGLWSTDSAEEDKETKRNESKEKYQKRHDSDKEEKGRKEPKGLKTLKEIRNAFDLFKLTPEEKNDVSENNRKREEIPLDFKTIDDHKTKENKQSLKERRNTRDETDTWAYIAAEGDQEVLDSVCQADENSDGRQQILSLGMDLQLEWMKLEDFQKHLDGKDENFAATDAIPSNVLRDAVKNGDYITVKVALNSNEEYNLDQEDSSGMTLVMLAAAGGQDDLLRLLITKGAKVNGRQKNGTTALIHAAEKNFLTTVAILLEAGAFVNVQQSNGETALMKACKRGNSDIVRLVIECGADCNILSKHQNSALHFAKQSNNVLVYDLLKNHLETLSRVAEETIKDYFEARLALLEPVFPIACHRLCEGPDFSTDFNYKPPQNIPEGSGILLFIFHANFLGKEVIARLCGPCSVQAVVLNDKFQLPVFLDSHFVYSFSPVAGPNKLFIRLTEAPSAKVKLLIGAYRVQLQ
Tyrosyl-DNA phosphodiesterase 1 (Homo sapiens), sequence (Q9NUW8 whole entry, looked up): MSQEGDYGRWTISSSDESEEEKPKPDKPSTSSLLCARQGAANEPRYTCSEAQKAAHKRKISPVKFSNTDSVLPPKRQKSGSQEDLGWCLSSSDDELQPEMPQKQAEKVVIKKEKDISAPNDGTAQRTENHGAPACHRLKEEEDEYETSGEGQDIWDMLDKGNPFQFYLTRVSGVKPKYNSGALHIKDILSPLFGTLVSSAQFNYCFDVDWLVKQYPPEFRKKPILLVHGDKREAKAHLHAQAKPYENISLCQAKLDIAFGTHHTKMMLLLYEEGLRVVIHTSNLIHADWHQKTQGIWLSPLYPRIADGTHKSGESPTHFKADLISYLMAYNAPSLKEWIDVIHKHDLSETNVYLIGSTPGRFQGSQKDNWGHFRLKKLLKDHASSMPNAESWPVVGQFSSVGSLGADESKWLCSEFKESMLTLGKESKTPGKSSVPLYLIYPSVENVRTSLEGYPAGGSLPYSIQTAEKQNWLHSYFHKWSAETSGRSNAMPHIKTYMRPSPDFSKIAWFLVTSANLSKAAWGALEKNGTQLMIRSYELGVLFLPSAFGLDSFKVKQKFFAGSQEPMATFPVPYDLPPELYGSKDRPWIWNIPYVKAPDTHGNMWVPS

Cc1ccc(S(=O)(=O)/C=C/C#N)cc1
active: [2] 39.8 µM
inactive: [1] | [3] | [4] | [5]

CC(=O)SCC[N+](C)(C)C
not listed: [9]
inactive: all other assays above

Nc1nc(Cl)nc2c1ncn2[C@@H]1O[C@H](COP(=O)(O)OP(=O)(O)OP(=O)(O)O)[C@@H](O)[C@H]1O
active: [4] 0.891 µM
inactive: [1] | [2] | [3] | [5]

c1cnc2c(c1)ccc1cccnc12
not listed: [9]
inactive: all other assays above

CCN1/C(=C/C(C)=O)Sc2ccc(OC)cc21
not listed: [2] | [8] | [9]
inactive: all other assays above

O=P(O)(O)C(Cl)(Cl)P(=O)(O)O
inactive: [3] | [4] | [5]

CC(C)NC[C@H](O)COc1cccc2[nH]ccc12
not listed: [1] | [2] | [9]
inactive: all other assays above

O=C(c1ccc(OCCCc2cnc[nH]2)cc1)C1CC1
inactive: [1] | [3] | [5] | [8]

CC(C)NCC(O)COc1cccc2ccccc12 (stereo not drawn)
inactive: [1] | [2] | [3] | [5] | [8]

CN(C)CCCO[C@@H]1[C@H]2OC(C)(C)O[C@H]2O[C@@H]1[C@H](O)CO
inactive: [1] | [3] | [4] | [5]

CN1CCc2cccc3c2C1Cc1ccc(O)c(O)c1-3 (stereo not drawn)
active: [1] 20 µM
inactive: [3] | [6] | [7] | [4] | [5]

COc1ccc(NC(=O)/C=C/c2ccc(Cl)cc2)cc1
not listed: [2] | [9]
inactive: all other assays above

O=C(O)CNC(=O)C(CS)Cc1ccccc1 (stereo not drawn)
not listed: [1] | [9]
inactive: all other assays above

COc1ccccc1N1CCN(CCCCNS(=O)(=O)c2cccc3c(N(C)C)cccc23)CC1
active: [8] 2 µM
not listed: [2] | [9]
inactive: all other assays above

CC(C)CC(NP(=O)(O)O[C@@H]1O[C@@H](C)[C@H](O)[C@@H](O)[C@H]1O)C(=O)NC(Cc1c[nH]c2ccccc12)C(=O)O (stereo partly drawn)
inactive: [2] | [3] | [4] | [8]

Nc1ccn([C@@H]2O[C@H](CO)[C@@H](O)[C@@H]2O)c(=O)n1
inactive: [1] | [6]

CN[C@H](CC(C)C)C(=O)N[C@H]1C(=O)N[C@@H](CC(N)=O)C(=O)N[C@H]2C(=O)N[C@H]3C(=O)N[C@H](C(=O)N[C@H](C(=O)O)c4cc(O)cc(O)c4-c4cc3ccc4O)[C@H](O)c3ccc(c(Cl)c3)Oc3cc2cc(c3O[C@@H]2O[C@H](CO)[C@@H](O)[C@H](O)[C@H]2O[C@H]2C[C@](C)(N)[C@H](O)[C@H](C)O2)Oc2ccc(cc2Cl)[C@H]1O
inactive: [1] | [6] | [7]

N.N.O=C(O)C1(C(=O)O)CCC1.[Pt]
active: [1] 31.6 µM
inactive: [6] | [7]

O=S(=O)(c1cccc2c(I)cccc12)N1CCCNCC1
active: [4] 14.1 µM
inactive: [1] | [3] | [7] | [5]

COc1cc(SC)ccc1C(=O)N1CCC(Cc2ccccc2)CC1
not listed: [6] | [7] | [9]
inactive: all other assays above

CNCC[C@H](Oc1ccc(C(F)(F)F)cc1)c1ccccc1
inactive: [1] | [3] | [7] | [5]

C[N+]1(C)CCC(OC(=O)C(c2ccccc2)c2ccccc2)CC1
inactive: [2] | [3] | [4]

CC(N)C(=O)OC(C)(C)Cc1ccc(Cl)cc1 (stereo not drawn)
inactive: [3] | [5]

C=C[C@H]1CN2CC[C@@H]1C[C@@H]2[C@@H](O)c1ccnc2ccc(OC)cc12
inactive: [2] | [3] | [4] | [5] | [8]

C=C/C(C)=C/[C@@]1(C)SC(=O)C(C)=C1O
active: [1] 50.1 µM
inactive: [6] | [7]

CC(C)(C)NCC(O)COc1nsnc1N1CCOCC1 (stereo not drawn)
inactive: [1] | [6]

C=C[C@@H]1CN2CC[C@@H]1C[C@H]2[C@H](O)c1ccnc2ccc(OC)cc12
inactive: [2] | [3] | [4] | [5] | [8]

N#C/C(=C\c1ccc(O)c(O)c1)C(=O)NCc1ccccc1
active: [2] 10 µM
not listed: [1] | [9]
inactive: all other assays above

COc1ccc(/C=C/C(=O)Nc2ccccc2C(=O)O)cc1OC
not listed: [2] | [9]
inactive: all other assays above

O=c1[nH]c2ccccc2n1CCCN1CCN(C(c2ccccc2)c2ccccc2)CC1
inactive: [6] | [7]

CN1CCc2cc(NC(=O)Nc3cccnc3)ccc21
not listed: [2] | [8] | [9]
inactive: all other assays above

CN1C2CC(OC(=O)[C@H](CO)c3ccccc3)CC1C1OC12 (stereo partly drawn)
inactive: [2] | [3] | [4] | [5] | [8]

O=C1NC(=O)/C(=C/c2ccc(-c3ccc(F)cc3O)o2)S1
active: [2] 39.8 µM
inactive: [3] | [5]

CN1CCc2ccccc2Cc2[nH]c3ccccc3c2CC1
50.1 µM (active) and inactive: [1]
inactive: [3] | [6] | [7] | [4] | [5]

CC[C@@H](C)[C@H]1O[C@]2(CC[C@@H]1C)C[C@@H]1C[C@@H](C/C=C(\C)[C@@H](O[C@H]3C[C@H](OC)[C@@H](O[C@H]4C[C@H](OC)[C@@H](O)[C@H](C)O4)[C@H](C)O3)[C@@H](C)/C=C/C=C3\CO[C@@H]4[C@H](O)C(C)=C[C@@H](C(=O)O1)[C@]34O)O2
inactive: [7]

Oc1ccccc1O
not listed: [1] | [2] | [9]
inactive: all other assays above

N.N.N.N.N.N.N.N.N.N.N.N.N.N.O.O.[Ru+4].[Ru+5].[Ru+5]
active: [1] 8.44 µM | [2] 4.47 µM
inactive: [4] | [5]

CCC1C(=O)OCC1Cc1cncn1C (stereo not drawn)
inactive: [2] | [3] | [4] | [5]

C[N+]1(C)C2CC(OC(=O)[C@H](CO)c3ccccc3)CC1C1OC12 (stereo partly drawn)
inactive: [3] | [4] | [5] | [8]

O=c1[nH]c2cc(C(F)(F)F)ccc2n1-c1cc(C(F)(F)F)ccc1O
inactive: [1] | [3] | [6] | [7] | [5]

CN1[C@@H](CC(=O)c2ccccc2)CCC[C@H]1C[C@H](O)c1ccccc1
not listed: [1] | [8] | [9]
inactive: all other assays above

CO/N=C(\C(=O)N[C@@H]1C(=O)N2C(C(=O)O)=C(COC(C)=O)CS[C@H]12)c1csc(N)n1 (stereo in doubt)
inactive: [6] | [7]
active: [1] 56.2 µM | [9] 7.94 µM

Brc1c(Br)c(Br)c2n[nH]nc2c1Br
inactive: [3] | [6] | [7] | [4] | [5]

From PubChem BioAssay (NCATS)
